Source: PubChem BioAssay (NCATS)
Results filed as inconclusive are left out. Calls of active or inactive are those of the source. Calls follow the shape of the dose curve; as a rule, active = well fitted curve in the direction sought with a large enough effect; inconclusive = small, poorly fitted or top-dose-only effect, or another doubt; inactive = no such curve, though single readings can be large; an effect the other way counts as inactive or inconclusive.

Tests used:
[1] = test system: MKL-2; experiment: qHTS assay to identify novel small-molecules to repurpose for Merkel cell carcinoma treatment (AID 1296009); conditions: MCC and control cell lines, CellTiter-Glo viability, 72 h; series mostly up to 46 µM; also: nearly all actives have a fitted effect of over 60% in size
Summary of the method: (§1)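 Cells were treated for 72 hr at 37 degree celsius with compounds in 8- or 11-point dose response. Viability was read by CellTiter-Glo luminescence, normalized to no-cell (cytotoxicity) and DMSO controls.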

[2] = test system: NIH3T3; experiment: as above; conditions: MCC and control cell lines, CellTiter-Glo viability, 72 h; series mostly up to 44.8 µM
Summary of the method: as §1

[3] = test system: UISO; experiment: as above; conditions: MCC and control cell lines, CellTiter-Glo viability, 72 h; series mostly up to 46 µM
Summary of the method: as §1

[4] = test system: WaGa; experiment: as above; conditions: MCC and control cell lines, CellTiter-Glo viability, 72 h; series mostly up to 46 µM
Summary of the method: as §1

[5] = test system: C33A; experiment: Primary qHTS to identify gynecologic anti-cancer compounds using libraries of approved drugs and bioactive compounds (AID 1345084); conditions: Gynecologic cancer cell panel viability, ATPlite luminescence, 48 h; series mostly up to 57.5 µM; also: nearly all actives have a fitted effect of over 55% in size
Summary of the method: (§2)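 Luminescence from the ATPlite ATP-monitoring reagent indicates viable cell number; lower signal means cytotoxicity. Cells received compound 16 h after seeding and were exposed for 48 h across five concentrations.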

[6] = test system: CAOV3; experiment: as above; conditions: Gynecologic cancer cell panel viability, ATPlite luminescence, 48 h; series mostly up to 57.5 µM
Summary of the method: as §2

[7] = test system: CASKI; experiment: as above; conditions: Gynecologic cancer cell panel viability, ATPlite luminescence, 48 h; series mostly up to 57.5 µM
Summary of the method: as §2

[8] = test system: Es-2; experiment: as above; conditions: Gynecologic cancer cell panel viability, ATPlite luminescence, 48 h; series mostly up to 57.5 µM
Summary of the method: as §2

[9] = test system: HeLa; experiment: as above; conditions: Gynecologic cancer cell panel viability, ATPlite luminescence, 48 h; series mostly up to 57.5 µM
Summary of the method: as §2

[10] = test system: Hek293T; experiment: as above; conditions: Gynecologic cancer cell panel viability, ATPlite luminescence, 48 h, control line for the selectivity index; series mostly up to 57.5 µM
Summary of the method: as §2

[11] = test system: JEG-3; experiment: as above; conditions: Gynecologic cancer cell panel viability, ATPlite luminescence, 48 h; series mostly up to 57.5 µM
Summary of the method: as §2

[12] = test system: OV90; experiment: as above; conditions: Gynecologic cancer cell panel viability, ATPlite luminescence, 48 h; series mostly up to 57.5 µM
Summary of the method: as §2

[13] = test system: PA-1; experiment: as above; conditions: Gynecologic cancer cell panel viability, ATPlite luminescence, 48 h; series mostly up to 57.5 µM
Summary of the method: as §2

[14] = test system: SKOV3; experiment: as above; conditions: Gynecologic cancer cell panel viability, ATPlite luminescence, 48 h; series mostly up to 57.5 µM
Summary of the method: as §2

[15] = test system: Tov-21-G; experiment: as above; conditions: Gynecologic cancer cell panel viability, ATPlite luminescence, 48 h; series mostly up to 57.5 µM
Summary of the method: as §2

[16] = test system: Tov112D; experiment: as above; conditions: Gynecologic cancer cell panel viability, ATPlite luminescence, 48 h; series mostly up to 57.5 µM
Summary of the method: as §2

[17] = Drug repurposing screens with cells derived from glioblastoma tumor samples (AID 1345199); conditions: GBM patient neurospheres viability, ATP luminescence, 48 h; also: nearly all actives have a fitted effect of over 40% in size
Summary of the method: (§3)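 Four patient lines of CD133+ GBM neurospheres were screened at several concentrations; hits were retested in those lines plus three slower-growing GBM lines, using 48-hour treatment and ATP-based viability.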

[18] = test system: astro; experiment: as above; conditions: viability, ATP luminescence, 48 h; series mostly up to 45.9 µM
Summary of the method: as §3

[19] = at 45.9 µM (top of the series), tumour line B
[20] = at 45.9 µM (top of the series), tumour line D
[21] = at 46.1 µM (top of the series), tumour line C
[22] = at 46 µM (top of the series), tumour line A
% is scaled to controls: 0 for no effect and ±100 for the full control effect.

COc1ccc(C2CNC(=O)C2)cc1OC1CCCC1 (stereo not drawn)
inactive: Potency [1] | outcome [2] | Potency [3] | Potency [4] | Potency [5] | Potency [6] | Potency [7] | Potency [8] | Potency [9] | Potency [10] | Potency [11] | Potency [12] | Potency [13] | Potency [14] | Potency [15] | Potency [16] | activity, negative = cell killing ([17]; at 20 µM (top of the series), tumour line C) -0.6% | activity, negative = cell killing ([17]; at 21.2 µM (top of the series), tumour line B) -12.9% | activity, negative = cell killing ([17]; at 21.2 µM (top of the series), tumour line D) -16.7% | activity, negative = cell killing ([17]; at 21.3 µM (top of the series), tumour line A) -26.3% | Potency [18]

CN(CCOc1ccc(NS(C)(=O)=O)cc1)CCc1ccc(NS(C)(=O)=O)cc1
inactive: Potency [1] | outcome [2] | Potency [3] | Potency [4] | Potency [5] | Potency [7] | Potency [8] | Potency [9] | Potency [10] | Potency [11] | Potency [12] | Potency [13] | Potency [14] | Potency [15] | Potency [16] | activity, negative = cell killing [17, 19] -5.75% | activity, negative = cell killing [17, 20] -4.11% | activity, negative = cell killing [17, 21] 4.34%

NC12CC3CC(CC(C3)C1)C2
inactive: Potency [1] | outcome [2] | Potency [3] | Potency [4] | Potency [5] | Potency [7] | Potency [8] | Potency [9] | Potency [10] | Potency [11] | Potency [12] | Potency [13] | Potency [14] | Potency [15] | Potency [16] | activity, negative = cell killing [17, 19] -22.3% | activity, negative = cell killing [17, 22] 14.4% | activity, negative = cell killing [17, 21] 2.2%

NCCc1cnc[nH]1
inactive: Potency [1] | outcome [2] | Potency [3] | Potency [4] | Potency [5] | Potency [6] | Potency [7] | Potency [8] | Potency [9] | Potency [10] | Potency [11] | Potency [12] | Potency [13] | Potency [14] | Potency [15] | Potency [16] | activity, negative = cell killing [17, 19] 27.7% | activity, negative = cell killing [17, 20] 2.11% | activity, negative = cell killing [17, 21] 0.797% | Potency [18]

CC1(C)O[C@H]2CC(=O)OC[C@]23[C@H]2CC[C@@]4(C)[C@H](c5ccoc5)OC(=O)[C@H]5O[C@]54[C@]2(C)C(=O)C[C@@H]13
inactive: Potency [1] | outcome [2] | Potency [3] | Potency [4] | Potency [5] | Potency [6] | Potency [7] | Potency [8] | Potency [9] | Potency [10] | Potency [11] | Potency [12] | Potency [13] | Potency [14] | Potency [15] | Potency [16] | activity, negative = cell killing [17, 19] -1.56% | activity, negative = cell killing [17, 20] -7.18% | activity, negative = cell killing [17, 22] -18.9% | activity, negative = cell killing [17, 21] 3.51% | Potency [18]

Cn1ccc2cc3c(cc21)CCN3C(=O)Nc1cccnc1
inactive: Potency [1] | outcome [2] | Potency [3] | Potency [4] | Potency [5] | Potency [7] | Potency [8] | Potency [9] | Potency [10] | Potency [11] | Potency [12] | Potency [13] | Potency [14] | Potency [15] | Potency [16]
